Laboratory results reported in the OligoGym collection.

biological target: EMILIN2; test: pooled miR-30 sensor sort-seq; sequence = guide strand; settings: shRNA
Further: reference of the scale not given here.

Row | Sequence | sensor-assay potency score (higher = more potent)
1 | ATAGTCATCACACTGCTGCTGG | 0.195
2 | TTGACCAATGTCACCATTCTTT | -0.477
3 | TTCTCCGTCACATTGATCCTTG | -0.623
4 | TTTCTGATCAACAAGCTGCTTC | 0.352
5 | TAGGTCTGAAGTTCACTCGATA | -0.326
6 | TAGAGTTTTTACAACTATCTAT | -0.151

biological target: EMP1; test: as above; settings: shRNA

Row | Sequence | sensor-assay potency score (higher = more potent)
7 | ATCTACCGTATTGGAAACCAAC | -1.95
8 | TTCACTGGCATATGACAGGCTG | -0.108
9 | TAGTGTAGATGGACACCCCCAC | -0.261
10 | TTGGAAACCAACCAGACATTGG | -0.971
11 | AATGGTGCTAACAAATAGCATA | -1.39
12 | ATAATAACAGTAGCGATGTGGA | -0.819
13 | TGATGCATCTACCGTATTGGAA | -0.931
14 | TTTTTCCAAAGACCTACTGATG | -1.45
15 | TAGCCGTGGTGATACTGCGTTC | -1.37
16 | TACTGATGCATCTACCGTATTG | -1.81
17 | ATAGCCGTGGTGATACTGCGTT | -0.125
18 | AATAGCATAATAACAGTAGCGA | 0.0884
19 | ATAATGACTAGTGTAGATGGAC | -0.252
20 | ACCGTATTGGAAACCAACCAGA | -1.97
21 | TAGCATAATAACAGTAGCGATG | -1.5
22 | TACAGTTTTTCCAAAGACCTAC | -0.739
23 | TTCGCATAATGACTAGTGTAGA | -1.4
24 | ATTCGCATAATGACTAGTGTAG | -0.191
25 | TTGAGGGCATCTTCACTGGCAT | -0.461
26 | TCACTGGCATATGACAGGCTGT | -1.18
27 | ATAGCATAATAACAGTAGCGAT | -1.69
28 | TATTGGAAACCAACCAGACATT | -1.22
29 | TACCGTATTGGAAACCAACCAG | -0.163
